According to PubChem BioAssay AID651742 (Broad Institute, 2012):
Screen size: about 5,600 compounds; about 780 (14%) were called active. Roughly 3% stayed inconclusive and do not appear here. Only a sample is shown. Values without a mark were called inactive.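 Rule for the calls: active = mean signal decrease across replicates above about 35% based on untreated-well scatter, with enough replicates individually passing (limit read from the data); inconclusive = no rule stated though some were filed; inactive = the rest.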

Test: cytotoxicity in mouse NIH/3T3 fibroblasts, confirmation, cytotoxicity control for T. cruzi proliferation inhibitor project, cell-based, cherry-pick, single point (AID 651742);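 note: 0% = median of neutral control wells and 100% = median of positive control wells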
Settings: NIH/3T3 viability, CellTiter-Glo ATP luminescence, 90 h; at 8.35 µM; hits give high values

Row | SMILES | cytotoxicity (signal decrease)
1 | Cc1ccccc1-c1ccc([C@@H]2[C@H](CO)N3CCCCN(S(=O)(=O)c4ccc(F)cc4)C[C@@H]23)cc1 | 43.8% (active)
2 | C[C@H](CO)N1C[C@H](C)[C@@H](CN(C)C(=O)Nc2ccnc(N3CCOCC3)c2)OCc2ccccc2-c2ccccc2C1=O | 5.45%
3 | C[C@H](O)C#Cc1ccc([C@H]2[C@H]3CN(S(=O)(=O)Cc4ccccc4)CCCCN3[C@H]2CO)cc1 | 10.3%
4 | CN(C)CC#Cc1ccc([C@H]2[C@H]3CN(S(=O)(=O)c4ccccc4F)CCCCN3[C@H]2CO)cc1 | 20.2%
5 | COc1ccccc1C#Cc1ccc([C@@H]2[C@H](CO)N3CCCCN(C(=O)C4CCCC4)C[C@@H]23)cc1 | 53.5% (active)
6 | OC[C@@H]1[C@H](c2ccc(C#Cc3ccccc3)cc2)[C@@H]2CN(Cc3cncnc3)CCCCN12 | 41.5% (active)
7 | Cc1ccc(-c2ccc3c(c2)O[C@H](CN(C)C)[C@@H](C)CN([C@H](C)CO)S3(=O)=O)cc1 | -0.56%
8 | C[C@@H]1CN([C@H](C)CO)C(=O)c2cccc(NC(=O)NC3CCCCC3)c2O[C@H]1CN(C)Cc1ccc(C(F)(F)F)cc1 | -8.62%
9 | CN1C(=O)c2cc(NC(=O)Nc3ccccc3F)ccc2OC[C@H]2O[C@H](CC(=O)NCc3ccc(-c4ccccc4)cc3)CC[C@H]21 | 8.3%
10 | C[C@H]1CN([C@@H](C)CO)S(=O)(=O)c2ccc(C#CC3CCCC3)cc2O[C@H]1CN(C)C(=O)Cc1ccncc1 | 6.81%
11 | C[C@H](CO)N1C[C@H](C)[C@@H](CN(C)Cc2ccc(C(=O)Nc3ccccc3N)cc2)Oc2c(NC(=O)c3ccc(-c4nccs4)cc3)cccc2C1=O | -13.6%
12 | CCC(=O)N(C)C[C@@H]1Oc2cc(C#CCN(C)C)ccc2S(=O)(=O)N([C@H](C)CO)C[C@H]1C | -1.94%
13 | COc1ccc(C#Cc2cnc3c(c2)C(=O)N([C@@H](C)CO)C[C@H](C)[C@@H](CN(C)C(C)=O)O3)cc1 | -3.17%
14 | COc1ccccc1C#Cc1ccc([C@H]2[C@H](CO)N3CCCCN(C(=O)C4CCC4)C[C@@H]23)cc1 | 50.3% (active)
15 | C[C@@H]1CCCCO[C@H](CN(C)S(=O)(=O)c2ccc(Cl)cc2)[C@H](C)CN([C@@H](C)CO)C(=O)c2cc(NS(=O)(=O)c3cccs3)ccc2O1 | -18.8%
16 | COc1cccc(S(=O)(=O)N2CCCCN3[C@H](CO)[C@H](c4ccc(C#CC5CC5)cc4)[C@H]3C2)c1 | 24.2%
17 | CCCC#Cc1ccc([C@@H]2[C@@H](C#N)N(C(=O)C3CCCC3)[C@@H]2CO)cc1 | 14.1%
18 | COCC(=O)N1[C@H](CO)[C@@H](c2ccc(C#Cc3ccccc3F)cc2)[C@@H]1C#N | -6.81%
19 | CC(=O)N(C)C[C@H]1Oc2cc(C#CCN(C)C)ccc2S(=O)(=O)N([C@@H](C)CO)C[C@@H]1C | 4.99%
20 | C[C@@H]1CN([C@H](C)CO)C(=O)Cc2cc(NC(=O)Cc3ccccc3)ccc2O[C@H]1CN(C)Cc1ccc(Oc2ccccc2)cc1 | 1.79%
21 | O=C(NCC1CCCCC1)[C@H]1[C@H](CO)[C@H]2Cn3c(cccc3=O)[C@H]2N1C(=O)CC1CC1 | 0.341%
22 | COc1ccccc1NC(=O)N1CCCCN2[C@H](C1)[C@H](c1ccc(-c3ccccc3)cc1)[C@@H]2CO | 33.3%
23 | C[C@@H]1CN([C@H](C)CO)C(=O)c2cc(NS(=O)(=O)c3ccc(Cl)cc3)ccc2O[C@@H](C)CCCCO[C@H]1CN(C)Cc1ccccc1 | 1.2%
24 | O=C(Nc1ccccc1)N1CCCCN2[C@H](CO)[C@@H](c3ccc(C#Cc4ccccn4)cc3)[C@H]2C1 | 1.29%
25 | CC(C)NC(=O)Nc1ccc2c(c1)C(=O)N([C@H](C)CO)C[C@H](C)[C@H](CN(C)C(=O)Nc1ccc(C(F)(F)F)cc1)OCCCC[C@@H](C)O2 | -9.66%
26 | C[C@@H]1CCCCO[C@H](CN(C)C(=O)Nc2cccc3ccccc23)[C@H](C)CN([C@H](C)CO)C(=O)c2cc(NS(=O)(=O)c3cccs3)ccc2O1 | 2.6%

Row | SMILES | cytotoxicity (signal decrease)
27 | COc1ccc(S(=O)(=O)N(C)C[C@H]2OCCCC[C@H](C)Oc3ccc(NS(=O)(=O)c4ccc(F)cc4)cc3C(=O)N([C@@H](C)CO)C[C@@H]2C)cc1 | -16.9%
28 | C[C@H]1CN([C@@H](C)CO)C(=O)c2cc(C#CC3CCCCC3)cnc2O[C@H]1CN(C)S(=O)(=O)c1ccccc1 | 4.57%
29 | CCCNC(=O)N1[C@@H]2c3cccc(=O)n3C[C@H]1[C@H](CO)[C@H]2C(=O)NCC(F)(F)F | 19.4%
30 | CCCN(C)C[C@H]1Oc2cc(C#CC3CCCC3)ccc2S(=O)(=O)N([C@H](C)CO)C[C@@H]1C | 26.3%
31 | COc1ccc(NC(=O)N(C)C[C@H]2OCCCC[C@H](C)Oc3ccc(NC(=O)Nc4ccc(C(F)(F)F)cc4)cc3C(=O)N([C@@H](C)CO)C[C@@H]2C)cc1 | -11.5%
32 | C[C@H](CO)N1C[C@H](C)[C@H](CN(C)S(=O)(=O)c2ccc(F)cc2)OCCCC[C@H](C)Oc2ccc(NS(=O)(=O)c3ccc(Cl)cc3)cc2C1=O | 22.2%
33 | C[C@@H]1CCCCO[C@@H](CN(C)Cc2ccc(Cl)c(Cl)c2)[C@H](C)CN([C@H](C)CO)C(=O)c2cc(NC(=O)Nc3ccc(F)cc3)ccc2O1 | 3.22%
34 | CCc1cnc(N2[C@H](C#N)[C@H](c3ccc(C4=CCCC4)cc3)[C@@H]2CO)s1 | 9.56%
35 | C[C@H]1CN([C@@H](C)CO)S(=O)(=O)c2ccc(C#Cc3cccc(F)c3)cc2O[C@@H]1CN(C)S(=O)(=O)c1cn(C)cn1 | 44.8% (active)
36 | CCC(=O)N1CC[C@@H]2[C@@H](CO)N(C)c3ccc(-c4cccc(OC)c4)cc3[C@@H]21 | -4.46%
37 | C[C@H]1CCCCO[C@H](CN(C)Cc2ccc(C(F)(F)F)cc2)[C@@H](C)CN([C@@H](C)CO)C(=O)c2cc(NC(=O)C3CCCCC3)ccc2O1 | -5.99%
38 | N#Cc1ccc(-c2ccc3c(c2)[C@@H]2[C@@H](CCN2C(=O)Cc2ccncc2)[C@@H](CO)N3)cc1 | 8.03%
39 | Cc1ccc(S(=O)(=O)Nc2ccc3c(c2)C(=O)N([C@H](C)CO)C[C@H](C)[C@H](CN(C)C(=O)Nc2ccc(F)cc2)OCCCC[C@H](C)O3)cc1 | -4.04%
40 | C[C@@H]1CN([C@@H](C)CO)S(=O)(=O)c2ccc(/C=C/c3ccccc3)cc2O[C@H]1CN(C)Cc1ccccc1 | 21.8%
41 | CN1c2ccc(-c3ccccc3)cc2[C@H]2[C@H](CCN2C(=O)Cc2ccccn2)[C@H]1CO | 8.34%
42 | Cc1ccc(-c2cnc3c(c2)C(=O)N([C@@H](C)CO)C[C@@H](C)[C@H](CN(C)Cc2ccccc2F)O3)cc1 | 33%
43 | C[C@@H]1CCCCO[C@@H](CN(C)S(=O)(=O)c2ccc(Cl)cc2)[C@H](C)CN([C@@H](C)CO)C(=O)c2cc(NC(=O)Cc3ccccc3)ccc2O1 | 0.0515%
44 | C[C@@H]1CN([C@@H](C)CO)S(=O)(=O)c2ccc(C#Cc3ccc(F)cc3)cc2O[C@H]1CN(C)S(C)(=O)=O | 25.6%
45 | Cc1ccccc1-c1ccc([C@H]2[C@H]3CN(S(=O)(=O)c4ccc(F)cc4)CCCCN3[C@H]2CO)cc1 | 12%
46 | OC[C@@H]1Nc2ccc(-c3cccc(F)c3)cc2[C@H]2[C@@H]1CCN2Cc1ccncc1 | 9.48%
47 | C[C@@H]1CN([C@H](C)CO)C(=O)c2cc(-c3cncnc3)cnc2O[C@H]1CN(C)C(=O)Nc1ccc2c(c1)OCO2 | -12.9%
48 | C[C@@H]1CN([C@@H](C)CO)S(=O)(=O)c2ccc(C#Cc3ccccc3)cc2O[C@@H]1CN(C)C(=O)Nc1ccccc1 | 11.7%
49 | C/C=C/c1ccc([C@H]2[C@@H](CNC(C)C)N(c3nc(CC)cs3)[C@H]2CO)cc1 | 7.64%
50 | Cc1ccc(S(=O)(=O)N(C)C[C@H]2OCCCC[C@H](C)Oc3ccc(NC(=O)Cc4ccccc4)cc3C(=O)N([C@@H](C)CO)C[C@@H]2C)cc1 | -1.37%
51 | C[C@@H]1CN([C@@H](C)CO)C(=O)c2cc(NC(=O)Nc3ccc(C(F)(F)F)cc3)ccc2O[C@@H](C)CCCCO[C@H]1CN(C)C(=O)c1ccccc1 | 23.5%
52 | CC(C)CC#Cc1ccc2c(c1)O[C@H](CN(C)Cc1cccnc1)[C@H](C)CN([C@@H](C)CO)S2(=O)=O | 65.8% (active)

Row | SMILES | cytotoxicity (signal decrease)
53 | COc1ccc(C#Cc2ccc([C@@H]3[C@@H](CO)N4CCCCN(C(=O)c5ccncc5)C[C@@H]34)cc2)cc1 | 22.3%
54 | CC(=O)N(C)C[C@@H]1[C@@H](c2ccc(-c3ccccc3F)cc2)[C@@H](CO)N1C(C)=O | 0.445%
55 | CN(C)C(=O)c1ccc(-c2ccc3c(c2)[C@H]2[C@H](CCN2C(=O)c2ccc4c(c2)OCO4)[C@H](CO)N3)cc1 | -2.98%
56 | CC(=O)N1[C@H](CNC(=O)C2CC2)[C@@H](c2ccc(-c3cccc(F)c3)cc2)[C@@H]1CO | 3.63%
57 | C[C@H](CO)N1C[C@H](C)[C@H](CN(C)Cc2ccc(C(F)(F)F)cc2)OCCCC[C@H](C)Oc2ccc(NS(=O)(=O)c3ccc(Cl)cc3)cc2C1=O | 98.8% (active)
58 | C[C@@H]1CN([C@H](C)CO)S(=O)(=O)c2ccc(C#CC3CCCC3)cc2O[C@@H]1CN(C)Cc1cccnc1 | 48.5% (active)
59 | C[C@@H]1CN([C@H](C)CO)C(=O)c2cccc(NC(=O)c3ccc(-c4nccs4)cc3)c2O[C@@H]1CN(C)C(=O)Nc1ccc(C(F)(F)F)cc1 | 26%
60 | C[C@@H]1CN([C@H](C)CO)C(=O)c2cc(NC(=O)Nc3ccc(F)cc3)ccc2O[C@@H](C)CCCCO[C@@H]1CN(C)CC1CCCCC1 | 24.8%
61 | COc1ccc(S(=O)(=O)Nc2ccc3c(c2)C(=O)N([C@H](C)CO)C[C@H](C)[C@H](CN(C)Cc2ccc(C(F)(F)F)cc2)O3)cc1 | 29%
62 | C[C@@H]1CCCCO[C@@H](CN(C)Cc2ccc3c(c2)OCO3)[C@@H](C)CN([C@@H](C)CO)C(=O)c2cc(NC(=O)Nc3ccccc3)ccc2O1 | 6.98%
63 | COCC#Cc1ccc([C@@H]2[C@H](CO)N3CCCCN(C(=O)CN(C)C)C[C@@H]23)cc1 | -18.1%
64 | C[C@H]1CN([C@@H](C)CO)C(=O)c2cccc(NS(=O)(=O)c3cn(C)cn3)c2O[C@@H]1CN(C)CC1CCCCC1 | -8.55%
65 | CC(C)CC#Cc1cnc2c(c1)C(=O)N([C@@H](C)CO)C[C@@H](C)[C@H](CN(C)C(=O)Cc1ccncc1)O2 | -12%
66 | C[C@@H]1CN([C@H](C)CO)S(=O)(=O)c2ccc(C#Cc3ccncc3)cc2O[C@@H]1CN(C)S(=O)(=O)c1ccc(F)cc1 | 27.1%
67 | COc1cccc(S(=O)(=O)N2CCCCN3[C@H](C2)[C@H](c2ccc(C#CC(C)C)cc2)[C@@H]3CO)c1 | 19.3%
68 | N#C[C@@H]1[C@@H](c2ccccc2)[C@@H](CO)N1C(=O)Cc1ccccc1 | 20.6%
69 | COc1ccc(NC(=O)Nc2ccc3c(c2)C(=O)N([C@H](C)CO)C[C@H](C)[C@H](CN(C)S(=O)(=O)c2ccc(Cl)cc2)OCCCC[C@H](C)O3)cc1 | -12.7%
70 | C[C@H]1CN([C@@H](C)CO)S(=O)(=O)c2ccc(C3=CCCCC3)cc2O[C@@H]1CN(C)Cc1ccccc1 | 119% (active)
71 | O=C(c1ccncc1)N1CCCCN2[C@H](CO)[C@H](c3ccc(-c4ccccc4)cc3)[C@H]2C1 | 6.21%
72 | C[C@@H]1CN([C@@H](C)CO)S(=O)(=O)c2ccc(-c3ccncc3)cc2O[C@@H]1CN(C)C(=O)Nc1ccc(F)cc1 | -4.35%
73 | CCC(=O)N1CCCCN2[C@H](C1)[C@@H](c1ccc(/C=C/c3ccccc3)cc1)[C@@H]2CO | 38.9% (active)
74 | C[C@@H]1CCCCO[C@H](CN(C)Cc2ccccc2)[C@@H](C)CN([C@@H](C)CO)C(=O)c2cc(NC(=O)Nc3ccc(F)cc3)ccc2O1 | 27.1%
75 | C[C@H]1CN([C@@H](C)CO)C(=O)CCCn2cc(nn2)CO[C@H]1CN(C)C(=O)c1ccccc1 | 10.9%
76 | COc1ccc(S(=O)(=O)Nc2ccc3c(c2)C(=O)N([C@@H](C)CO)C[C@H](C)[C@H](CN(C)Cc2ccc(C(F)(F)F)cc2)O3)cc1 | 3.37%
77 | C[C@@H](O)C#Cc1ccc([C@@H]2[C@H](CO)N3CCCCN(S(=O)(=O)c4ccccc4)C[C@@H]23)cc1 | 1.19%
